The test system of one assay is Klebsiella pneumoniae. The note with it: Concentration 32 ug.mL-1;; ASSAY_TEST Inhibition of Bacterial Growth; detection method Absorption (OD600); MEDIA CAMHB; plate type 384well; NBS; CORNING #3640; time 18 hr.
A further assay has as its system Candida albicans. The following applies: Concentration 32 ug.mL-1; ASSAY_TEST Inhibition of Fungal Growth; detection method Absorption (OD530).
Another assay has as its system Cryptococcus neoformans. The note with it: Concentration 32 ug.mL-1; ASSAY_TEST Inhibition of Fungal Growth; detection method Resazurin; Absorption (OD600-OD570); plate type 384well; NBS; CORNING #3640.

The structures appear in SMILES notation. Entries with a potency or affinity are not part of this list.

For the compound `COc1cccc(NC(=O)Cn2nc3ccc(-c4ccc(Cl)cc4)nn3c2=O)c1`, the Inhibition in the assay with Klebsiella pneumoniae was 5.27%; in the assay with Candida albicans, 2.11%; with Cryptococcus neoformans it was -14.88%.

As to `O=C(Cn1nc2c(SC3CCCCC3)nccn2c1=O)Nc1ccc(Cl)cc1F`, the Inhibition in the assay with Klebsiella pneumoniae is listed as 10.76%; with Candida albicans, 1.51%; in the assay with Cryptococcus neoformans, -29.46%.

For the compound `CC(C)(C)S(=O)(=O)c1ccc2nn(CC(=O)Nc3ccc(Br)cc3)c(=O)n2n1`, the Inhibition with Klebsiella pneumoniae is given as 6.53%; in the assay on Candida albicans it was 2.28%; in the assay with Cryptococcus neoformans it was -17.49%.

Turning to `N#Cc1cccc(Cn2nc3ccc(S(=O)(=O)N4CCCCCC4)cn3c2=O)c1`, the figures for the Inhibition with Klebsiella pneumoniae, with Candida albicans and in the assay with Cryptococcus neoformans were 8.88%, -0.26% and -9.97%, respectively.

As to `CC(=O)c1ccc(NC(=O)Cn2nc3ccc(-c4ccccc4)nn3c2=O)cc1`, the Inhibition is 10.95% with Klebsiella pneumoniae, 2.61% in the assay with Candida albicans and -13.06% with Cryptococcus neoformans.

In the case of `Cc1c(Cl)cccc1NC(=O)Cn1nc2c(SCc3ccccc3)nccn2c1=O`, the results for the Inhibition in the assay on Klebsiella pneumoniae, in the assay on Candida albicans and with Cryptococcus neoformans were 1.96%, 2.12% and -7.14%, respectively.

Take `COc1cccc(Oc2nccn3c(=O)n(CC(=O)NCc4cccs4)nc23)c1`: the Inhibition is 11.61% in the assay with Klebsiella pneumoniae, 0.8% in the assay on Candida albicans and -9.44% in the assay with Cryptococcus neoformans.

Consider `Cc1cccc(CSc2nnc3c(=O)n(-c4ccc(Br)cc4)ccn23)c1`, for which the Inhibition in the assay with Klebsiella pneumoniae was -2.02%; with Candida albicans it was 2.08%; with Cryptococcus neoformans, -6.53%.

As to `Cc1ccc(C)c(S(=O)(=O)Nc2ccc3nncn3n2)c1`, the results for the Inhibition with Klebsiella pneumoniae, in the assay on Candida albicans and in the assay with Cryptococcus neoformans were 4.11%, 0.56% and -3.83%, respectively.

`CCc1cccc(NC(=O)Cn2nc3c(Sc4ccc(C)cc4C)nccn3c2=O)c1`: the Inhibition in the assay with Klebsiella pneumoniae is -3.14%; with Candida albicans it was 5.97%; in the assay on Cryptococcus neoformans, -23.88%.

Consider `Cc1ccc(Oc2nc3ccccc3n3c(=O)n(CC(=O)Nc4cccc(C(F)(F)F)c4)nc23)cc1`, for which the values for the Inhibition in the assay with Klebsiella pneumoniae, with Candida albicans and with Cryptococcus neoformans were 8.2%, 1.82% and -21.42%, respectively.

With `Cc1cc(C)cc(NC(=O)Cn2nc3n(C)c(=O)c4c(c(-c5ccccc5)cn4C)n3c2=O)c1`, the Inhibition in the assay with Klebsiella pneumoniae is 6.43%; in the assay with Candida albicans, 0.06%; with Cryptococcus neoformans, -5.54%.

`CCCCNC(=O)Cn1nc2n(Cc3ccco3)c(=O)c3sccc3n2c1=O`: the figures for the Inhibition in the assay on Klebsiella pneumoniae, with Candida albicans and with Cryptococcus neoformans were 5.33%, 0.44% and -11.54%, respectively.

With `Cc1ccc(C)c(CN(c2cccc(Cl)c2)S(=O)(=O)c2cccn3c(C)nnc23)c1`, the Inhibition in the assay on Klebsiella pneumoniae is 5.81%; in the assay with Candida albicans, 2.43%; in the assay with Cryptococcus neoformans, -8.33%.

Regarding `Cc1cccc(NC(=O)CSc2nnc3c4cc(-c5ccc(F)cc5)nn4ccn23)c1C`, the Inhibition in the assay on Klebsiella pneumoniae is recorded as 0.2%; in the assay with Candida albicans, 1.75%; in the assay with Cryptococcus neoformans it was -21.34%.

For `O=c1c2nn(Cc3ccc(F)cc3)c(=O)n2ccn1-c1ccccc1`, the Inhibition in the assay on Klebsiella pneumoniae was 9.86%; in the assay with Candida albicans, 2.87%; in the assay with Cryptococcus neoformans it was -6.47%.

As to `CCc1nnc2c(SCC(=O)Nc3cc(Cl)ccc3OC)nc3ccccc3n12`, the Inhibition in the assay with Klebsiella pneumoniae is given as 11.61%; with Candida albicans it was 1.63%; in the assay with Cryptococcus neoformans it was -7.04%.

For `Cc1ccccc1Nc1cc(C)n2c(=O)n(CCc3ccccc3)nc2n1`, the results for the Inhibition with Klebsiella pneumoniae, with Candida albicans and in the assay on Cryptococcus neoformans were 8.17%, 2.84% and -4.15%, respectively.

With `O=C(Cn1nc2c3cc(-c4ccc(F)cc4)nn3ccn2c1=O)N1CCCc2ccccc21`, the Inhibition in the assay with Klebsiella pneumoniae is listed as 8.12%; with Candida albicans it was 1.02%; with Cryptococcus neoformans it was -21.22%.

For `O=C(Cn1nc2c3c4c(sc3ncn2c1=O)CCCC4)NCc1ccccc1Cl`, the Inhibition is 0.41% with Klebsiella pneumoniae, 2.22% in the assay with Candida albicans and -5.52% in the assay with Cryptococcus neoformans.

As to `CCc1nnc2c(SCC(=O)Nc3cc(Cl)ccc3C)nc3ccccc3n12`, the Inhibition with Klebsiella pneumoniae is listed as 15.39%; in the assay on Candida albicans it was 3.09%; in the assay with Cryptococcus neoformans, -9.04%.

`COc1ccccc1Cn1c(=O)c2sccc2n2c(=O)n(Cc3c(F)cccc3Cl)nc12`: the results for the Inhibition in the assay with Klebsiella pneumoniae, in the assay with Candida albicans and with Cryptococcus neoformans were 8.3%, -2.27% and -30.55%, respectively.

For the compound `CCCn1c(=O)c2sccc2n2c(=O)n(CC(=O)c3ccccc3)nc12`, the Inhibition in the assay with Klebsiella pneumoniae was 3.65%; in the assay with Candida albicans, 4.43%; with Cryptococcus neoformans it was -9.13%.

For the compound `O=C(Cn1nc2c(Oc3ccccc3)nccn2c1=O)Nc1ccc(Br)cc1F`, the Inhibition in the assay on Klebsiella pneumoniae was -1.93%; in the assay with Candida albicans it was 5.04%; in the assay on Cryptococcus neoformans, -11.28%.

In the case of `Cc1ccc(C)c(NC(=O)Cn2nc3cc(C)nc(Nc4ccc(F)cc4)n3c2=O)c1`, the Inhibition in the assay with Klebsiella pneumoniae is listed as 5.73%; with Candida albicans, 2.17%; in the assay with Cryptococcus neoformans it was -16.31%.

Consider `CCCc1nnc2c(=O)n(CC(=O)Nc3ccc(Br)cc3F)c3ccccc3n12`, for which the Inhibition with Klebsiella pneumoniae was -10.52%; in the assay on Candida albicans it was 6.6%; in the assay with Cryptococcus neoformans, -24.08%.

On to `COc1ccc(-c2cc3c4nn(CC(=O)Nc5ccccc5OC)c(=O)n4ccn3n2)cc1`, for which the Inhibition with Klebsiella pneumoniae is reported as 7.14%; with Candida albicans it was 0.94%; with Cryptococcus neoformans it was -14.32%.

As for `CCCCOc1ccc(-c2cc3c4nnc(SCC(=O)Nc5cccc(C)c5C)n4ccn3n2)cc1`, the values for the Inhibition in the assay with Klebsiella pneumoniae, with Candida albicans and with Cryptococcus neoformans were 1.05%, -0.05% and -18.62%, respectively.

The values are drawn from ChEMBL document CHEMBL4513146, “CO-ADD screening of Karazin Kharkiv National University (Ukraine) compounds”.
